Imprint erasure = genomic imprint erasure induction; mouse ES Peg3-LacZ reporter, beta-gal luminescence, 40 h; Potency, µM (top dose mostly 60.7 µM), for the others: at the top dose activity change, positive = activation, usual class: activators; 110,000 compounds, 0.02% hits
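Each well holds 300 Peg3LacZ-Neo (maternal) female ES cells incubated 40 h at 37C, 5% CO2. LacZ is measured by BetaGlo luminescence, with AC50 and maximum efficacy derived from dose-response curves.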
p53ts 32C kill = cytotoxicity in p53ts cells at permissive temperature; H1299-p53A138V at 32C, ATP luminescence viability, 24 h; Potency, µM (titrated, usually from 46.1 µM), for the others: at the top dose activity change, negative = cytotoxicity, hits mostly cytotoxic; 130,000 compounds, 0.93% hits; AID 924;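 note: 0% = DMSO and -100% = full killing by reference compound; nearly all actives have a fitted effect of over 55% in size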
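ATP-content luminescence (ATPlite) read-out after 24 h compound exposure at 32C in H1299-p53A138V cells (600/well). Tested up to 46 uM. Normalized to DMSO (0%) and 100 uM tamoxifen (100% killing); Hill-fit AC50.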
IkB signaling = IkB pathway inhibition in ABC-DLBCL cells | AID 445 | ABC-DLBCL IkBa-CBG/CBR dual luciferase ratio, 4 h; response scale: scaled: untreated 0%, proteasome inhibitor 100% | Potency, µM (doses to about 57.1 µM), for inactives: top-dose IkBa stabilization activation | 110,000 compounds, 0.04% hits; active = well fitted curve in the direction sought with a large enough effect in the signal ratio, not every such curve was filed as active; inconclusive = small, poorly fitted or top-dose-only effect, or a change in a side signal; the % refers to the signal ratio;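 note: the direction sought is a rising ratio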
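Curves were fitted separately to fusion (green), unfused (red) and ratio luminescence, then classed by r2, magnitude and activity. Cells: OCI-Ly3, 4 h compound plus doxycycline at 37C; 10 uM MG-132 defined full response.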
p53ts 39C tox = p53ts cell cytotoxicity, nonpermissive temperature; H1299-p53A138V viability at 39C, ATP luminescence, 24 h; 130,000 compounds, 1.5% hits; AID 902; Potency, µM (top dose mostly 46.1 µM), for the others: at the top dose activity change, negative = cell killing, hits mostly cytotoxic; note: % is set by controls: 0 for no effect and ±100 for the full control effect; nearly all actives have a fitted effect of over 55% in size
Starred values were filed as active, the others as inactive; ! = not active in a repeat; [ ] = another dose, or the depositor's remark. Hits are enriched below; roughly 1.7% of the tested compounds scored in any of these assays. Unless noted, calls come from the whole dose curve; as a rule, active = well fitted curve in the direction sought with a large enough effect; inconclusive = small, poorly fitted or top-dose-only effect, or another doubt; inactive = no such curve, though single readings can be large; an effect the other way counts as inactive or inconclusive. Potency is the fitted concentration of half-maximal effect.

What do the screens show for `Cc1ccc(C)c(N2CCN(C(=O)Cn3c(=O)c4cccn4c4ccc(F)cc43)CC2)c1`?
Imprint erasure: -17%[10.9 µM]; p53ts 32C kill: 0%; IkB signaling: 0%; p53ts 39C tox: -26%

How did Cc1ccc(-n2nc(C)c(C(=O)NCCCN3CCN(c4ccccc4F)CC3)c2-n2cccc2)cc1 do in these assays?
Imprint erasure: -18%[10.9 µM]; p53ts 32C kill: -9%; IkB signaling: inconclusive; p53ts 39C tox: 13µM*

How did Cc1ccc(NC(=O)Cn2c(=O)n(CC(=O)NCCc3ccccc3)c(=O)c3ccccc32)cc1C do in these assays?
Imprint erasure: 14%[10.9 µM]; p53ts 32C kill: -28%; IkB signaling: inconclusive; p53ts 39C tox: 10µM*

What do the screens show for `COC(=O)Cc1c(C)nc2nc(-c3ccccc3)[nH]n2c1=O`?
Imprint erasure: -37%; p53ts 32C kill: -24%; IkB signaling: 15%; p53ts 39C tox: -8%

Results for COc1ccc(N=[N+]([O-])c2ccc(OC)cc2)cc1 ?
Imprint erasure: -70%; p53ts 32C kill: -3%[1.84 µM]; IkB signaling: inconclusive; p53ts 39C tox: 16µM*

Results for Cc1cc(=O)[nH]c(S/C=C/c2ccccc2)n1 ?
Imprint erasure: -85%; p53ts 32C kill: 6.3µM*; IkB signaling: inconclusive; p53ts 39C tox: 5µM*

What do the screens show for `O=C(COc1ccc(Cl)cc1)Nc1ccc(Cl)cn1`?
Imprint erasure: -19%; p53ts 32C kill: -21%; IkB signaling: 9%; p53ts 39C tox: -5%

Results for COc1cccc(-c2cn3nc4c(nc3n2)CCCC4)c1 ?
Imprint erasure: -94%; p53ts 32C kill: 5µM*; IkB signaling: inconclusive; p53ts 39C tox: 5µM*

How did CC(=O)C(C(C)=O)c1c(Cl)c(O)c(O)c2c(C(=O)c3ccccc3)coc12 do in these assays?
Imprint erasure: -35%; p53ts 32C kill: 13µM*; IkB signaling: inconclusive; p53ts 39C tox: inconclusive

How did CCc1ccc(C2=CC(c3c(F)cccc3Cl)n3c(nc4ccccc43)N2)cc1 (centres undefined) do in these assays?
Imprint erasure: -16%[10.9 µM]; p53ts 32C kill: inconclusive; IkB signaling: 7%; p53ts 39C tox: inconclusive

What do the screens show for `O=C(CSCc1ccccc1Cl)N1CCN(c2ccc(Cl)cc2)CC1`?
Imprint erasure: -8%[10.9 µM]; p53ts 32C kill: -7%; IkB signaling: inconclusive; p53ts 39C tox: 7%

Results for CCN1C(C(=O)c2ccccc2)=C(OC(=O)c2ccccc2OC)c2ccccc2S1(=O)=O ?
Imprint erasure: -10%[10.9 µM]; p53ts 32C kill: inconclusive; IkB signaling: inconclusive; p53ts 39C tox: 10µM*

How did Cc1ccc(C)c(N2CCN(CCCNC(=O)c3cnn(-c4ccccc4Cl)c3C3CCN(C(=O)OC(C)(C)C)CC3)CC2)c1 do in these assays?
Imprint erasure: -8%[10.9 µM]; p53ts 32C kill: 2%; IkB signaling: inconclusive; p53ts 39C tox: 16µM*

How did COc1ccc(-c2cn3c(n2)sc2cc(C(=O)Nc4ccc(C)cc4C)ccc23)cc1 do in these assays?
Imprint erasure: -14%[10.9 µM]; p53ts 32C kill: 3%; IkB signaling: -1%; p53ts 39C tox: -5%

How did CC(C)C(=O)Nc1cccc(-c2cn3ccsc3n2)c1 do in these assays?
Imprint erasure: 6%; p53ts 32C kill: inconclusive; IkB signaling: 3%; p53ts 39C tox: -3%

What do the screens show for `Cc1cc(C(=O)Nc2sc3c(c2C#N)CCC3)no1`?
Imprint erasure: -52%; p53ts 32C kill: 10µM*; IkB signaling: -2%; p53ts 39C tox: 13µM*

How did CCN1CCN(CCCNC(=O)c2cnn(-c3ccc(C)cc3)c2C2CCN(C(=O)OC(C)(C)C)CC2)CC1 do in these assays?
Imprint erasure: 5%[10.9 µM]; p53ts 32C kill: 6%; IkB signaling: inconclusive; p53ts 39C tox: 15%

Results for O=C(Nc1ccc2oc(-c3cc(Br)ccc3Cl)nc2c1)c1ccc2ccccc2c1 ?
Imprint erasure: -10%[10.9 µM]; p53ts 32C kill: inconclusive; IkB signaling: 5%; p53ts 39C tox: 13µM*

What do the screens show for `Cc1cc(C)cc(NC2=C(c3ccccc3)C(=O)c3ccccc32)c1`?
Imprint erasure: -13%[10.9 µM]; p53ts 32C kill: 7%; IkB signaling: inconclusive; p53ts 39C tox: -18%

How did COc1ccc(-n2cc(-c3ccc4c(c3)OCO4)n(CC(=O)Nc3cccc(C)c3C)c2=O)c(OC)c1 do in these assays?
Imprint erasure: 2%[10.9 µM]; p53ts 32C kill: -20%; IkB signaling: inconclusive; p53ts 39C tox: -28%

Results for Cc1ccc(S(=O)(=O)NCCc2csc(-c3cccc(F)c3)n2)cc1 ?
Imprint erasure: -21%[10.9 µM]; p53ts 32C kill: 7%; IkB signaling: inconclusive; p53ts 39C tox: 16µM*

What do the screens show for `CCc1ccc2nc(N3CCC(C(=O)O)CC3)sc2c1`?
Imprint erasure: -10%[10.9 µM]; p53ts 32C kill: 6.3µM*; IkB signaling: inconclusive; p53ts 39C tox: 6.3µM*

What do the screens show for `CCc1ccc(NC(=O)Cn2c(=O)n(-c3ccccc3)c(=O)c3ccc(C(=O)NCc4ccc5c(c4)OCO5)cc32)cc1`?
Imprint erasure: -8%[10.9 µM]; p53ts 32C kill: -21%; IkB signaling: 1%; p53ts 39C tox: 16µM*

Results for CC(C)NC(=O)c1ccc(-n2c(-c3ccccc3)cc3c2CCCCC3)cc1 ?
Imprint erasure: -7%[10.9 µM]; p53ts 32C kill: 14%; IkB signaling: inconclusive; p53ts 39C tox: -11%

Results for COc1cccc(-c2nc(SCc3cccc(Br)c3)n3[nH]c(=O)cc3n2)c1 ?
Imprint erasure: -3%[10.9 µM]; p53ts 32C kill: 3%; IkB signaling: 12%; p53ts 39C tox: 1%

What do the screens show for `Fc1cccc2sc(Nc3nnc(-c4ccco4)o3)nc12`?
Imprint erasure: -62%; p53ts 32C kill: inconclusive; IkB signaling: inconclusive; p53ts 39C tox: inconclusive

Results for COc1ccccc1CNc1nc(-c2ccc(N(C)C)cc2)nc2ccccc12 ?
Imprint erasure: -35%; p53ts 32C kill: inconclusive; IkB signaling: 8%[11.4 µM]; p53ts 39C tox: 20µM*

Results for COc1cccc2cc(C(=O)NCCc3c(C)[nH]c4ccc(Br)cc34)c(=O)oc12 ?
Imprint erasure: 5%[10.9 µM]; p53ts 32C kill: -11%; IkB signaling: inconclusive; p53ts 39C tox: -2%

How did C[C@@]12CCC(=O)C=C1CC[C@@H]1[C@@H]2[C@H](O)C[C@]2(C)[C@@H]1CC[C@]2(O)C(=O)COC(=O)CCC(=O)O do in these assays?
p53ts 32C kill: 9%; IkB signaling: 0.13µM*; p53ts 39C tox: 13%

Results for Cc1cc(C(=O)Nc2nc3ccc(S(C)(=O)=O)cc3s2)c(C)o1 ?
Imprint erasure: -84%; p53ts 32C kill: inconclusive; IkB signaling: 2%; p53ts 39C tox: -27%

Results for COC(=O)c1cc(NC(=O)Cn2nc(C)n3cccc3c2=O)cc(C(=O)OC)c1 ?
Imprint erasure: -18%[10.9 µM]; p53ts 32C kill: -4%; IkB signaling: inconclusive; p53ts 39C tox: -1%

How did CCOC(=O)c1ccc(N2C(=O)c3n[nH]c(C)c3C2c2ccc(OCC)cc2)cc1 (centres undefined) do in these assays?
Imprint erasure: 8%[10.9 µM]; p53ts 32C kill: 12%; IkB signaling: inconclusive; p53ts 39C tox: -4%

How did CCOc1ccc(-c2cc(C(=O)NCCc3ccc(C)cc3)c3ccccc3n2)cc1 do in these assays?
Imprint erasure: -13%[10.9 µM]; p53ts 32C kill: -20%; IkB signaling: -2%; p53ts 39C tox: 16µM*

How did Cc1ccc(C(=O)Nc2nnc(SCC(=O)N3CCCc4ccccc43)s2)cc1 do in these assays?
p53ts 39C tox: 0.56µM*
